# PglD DTNB – inhibitors of Campylobacter jejuni PglD acetyltransferase. purified PglD enzyme, DTNB colorimetric CoA detection. inhibition, % at 12.5 µM. 0.098% of 360,000 active; in the data active = inhibition above about 16%, passing the limit was not always enough; inconclusive = no clear call, values can overlap the other calls
# Glyco luc inh – blocks N-linked glycosylation in D54 reporter cells | 0.23% of 360,000 active | D54 ERlucT glycosylation luciferase reporter, 24 h; percent of 100 nM tunicamycin response | reporter increase, % at 12.5 µM | AID 588692;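 active = mean luciferase reporter signal, scaled so untreated is 0 and the glycosylation-blocking control 100, at or above a set limit in every replicate; inconclusive = mean reaches the limit but not every replicate does; inactive = mean below the limit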;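 also: luciferase carries N-glycosylation sites so blocking glycosylation raises the light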
# DENV2 CPE – protects cells from dengue virus 2 cytopathic effect; DENV2-infected cells, cytopathic effect rescue, plate reader; CPE inhibition, % at 9.99 µM; 1.7% of 350,000 active; AID 651640; in the data active = CPE inhibition above about 20%, passing the limit was not always enough; inconclusive = no clear call, values can overlap the other calls; tested in BHK-21 cells
# Rtt109 HAT inh – inhibitors of Candida albicans Rtt109/Vps75 histone acetyltransferase; Q5AAJ8; 0.16% of 330,000 active; purified Rtt109/Vps75, ThioGlo CoA-SH fluorescence, 4 h; inhibition, % at 34.9 µM;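 active = inhibition of at least 50% in every replicate; inconclusive = best replicate reaches 50% inhibition but some replicates fall short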
# Target sequence (Q5AAJ8 whole entry, looked up): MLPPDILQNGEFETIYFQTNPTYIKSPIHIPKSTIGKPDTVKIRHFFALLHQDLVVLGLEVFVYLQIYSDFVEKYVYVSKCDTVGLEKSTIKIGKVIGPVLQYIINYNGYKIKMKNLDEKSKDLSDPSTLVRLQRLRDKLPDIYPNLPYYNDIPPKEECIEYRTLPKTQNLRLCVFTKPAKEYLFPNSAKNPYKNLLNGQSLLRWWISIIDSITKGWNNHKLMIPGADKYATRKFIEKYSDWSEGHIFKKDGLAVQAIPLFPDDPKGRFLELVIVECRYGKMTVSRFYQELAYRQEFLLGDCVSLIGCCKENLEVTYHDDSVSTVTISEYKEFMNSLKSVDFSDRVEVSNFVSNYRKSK
# A number is an active result; n = inactive; u = inconclusive; x = no result given; ! = not confirmed by another sample. This excerpt belongs to a sample that is enriched for hits.
SMILES,PglD DTNB,Glyco luc inh,DENV2 CPE,Rtt109 HAT inh
COc1ccc(C#Cc2ccc([C@H]3[C@H]4CN(C(=O)c5ccncc5)CCCCN4[C@H]3CO)cc2)cc1,n,x,n,x
CO[C@@H]1CN(C)C(=O)c2ccc(NC(=O)Nc3cccc(Cl)c3)cc2OC[C@H](C)N(C(=O)Nc2c(C)noc2C)C[C@H]1C,x,x,31,x
CC(C)C#Cc1cnc2c(c1)C(=O)N([C@@H](C)CO)C[C@H](C)[C@@H](CN(C)Cc1cccc(F)c1)O2,n,x,n,x
C[C@@H]1CN([C@@H](C)CO)C(=O)c2cc(NC(=O)Nc3ccc(F)cc3)ccc2O[C@@H](C)CCCCO[C@@H]1CN(C)C(=O)C1CCCCC1,n,x,n,x
C[C@@H]1CN([C@H](C)CO)C(=O)c2cc(NC(=O)Cc3ccccc3)ccc2O[C@H]1CN(C)C(=O)Nc1cccc2ccccc12,n,x,n,x
C[C@@H]1CN([C@@H](C)CO)C(=O)CCCn2cc(nn2)CO[C@H]1CN(C)C(=O)Nc1cccc2ccccc12,n,x,91!,x
COc1ccc(-c2ccc([C@@H]3[C@@H](C#N)N(C(=O)C4CCC4)[C@H]3CO)cc2)cc1,n,x,72,x
C[C@@H]1CN([C@@H](C)CO)C(=O)c2cc(NC(=O)CCC(F)(F)F)ccc2O[C@@H]1CN(C)S(=O)(=O)c1ccc(Cl)cc1,n,x,n,x
CCN1C(=NCCCCO)N[C@@H](c2cccc(C(F)(F)F)c2)C(C(=O)OC)=C1C,n,n,33,n
O=C(c1cccnc1)N1CC2(C1)[C@H](c1ccccc1)[C@H](CO)N2C(=O)c1cccnc1,x,x,n,x
C[C@H](CO)N1C[C@H](C)[C@@H](CN(C)C(=O)Nc2cccc3ccccc23)Oc2c(cccc2N(C)C)C1=O,n,x,21.4,x
O=C(C1CCCC1)N1CC2(C1)[C@@H](c1ccccc1)[C@@H](CO)N2Cc1ccc(Cl)cc1,x,x,n,x
C/C=C/c1ccc([C@H]2[C@@H](CO)N(C(=O)C3CC3)C23CN(C(=O)NC(C)C)C3)cc1,x,x,105,x
Cc1ccccc1N1Cc2ccccc2C1=O,n,n,37.4,x
COCC(=O)N1CC2(C1)[C@@H](c1ccccc1)[C@@H](CO)N2Cc1ccccc1OC,x,x,n,x
NC(=O)CC(NC(=O)Cc1ccc(Cl)cc1)c1ccc(NC2CCN(Cc3ccccc3)CC2)c([N+](=O)[O-])c1 (stereo not drawn),n,n,61,n
CC(C)NC(=O)N1C[C@H]2[C@@H](c3ccccc31)[C@@H](CO)N2C(=O)c1ccccn1,n,x,115,x
C[C@H](CO)N1C[C@H](C)[C@H](CN(C)CC2CC2)Oc2cc(-c3ccc(C#N)cc3)ccc2S1(=O)=O,n,x,n,x
OC[C@H]1O[C@@H]2O[C@H]3[C@H](O)[C@@H](O)[C@@H](O[C@H]4[C@H](O)[C@@H](O)[C@@H](O[C@H]5[C@H](O)[C@@H](O)[C@@H](O[C@H]6[C@H](O)[C@@H](O)[C@@H](O[C@H]7[C@H](O)[C@@H](O)[C@@H](O[C@H]1[C@H](O)[C@H]2O)O[C@@H]7CO)O[C@@H]6CO)O[C@@H]5CO)O[C@@H]4CO)O[C@@H]3CO,x,x,n,x
Cc1ccccc1S(=O)(=O)N[C@@H]1CC[C@@H](CCn2cc(-c3ccc(F)cc3)nn2)O[C@@H]1CO,n,x,n,x
COc1ccc2ccccc2c1CNC(C)c1ccccc1 (stereo not drawn),n,n,35.7,n
COc1ccc(S(=O)(=O)Nc2ccc3c(c2)C(=O)N([C@@H](C)CO)C[C@@H](C)[C@H](CN(C)S(C)(=O)=O)OCCCC[C@@H](C)O3)cc1,n,x,n,x
CN1C(=O)c2cc(NC(=O)NCc3ccccc3)ccc2OC[C@H]2O[C@H](CC(=O)NCC3CCCCC3)CC[C@H]21,n,x,98.2,x
CC(=O)NC[C@@H]1[C@@H](c2ccc(-c3cccnc3)cc2)[C@H](CO)N1C(=O)C1CCC1,n,x,31,x
Cc1noc(C)c1NC(=O)Nc1ccc2c(c1)C(=O)N([C@@H](C)CO)C[C@H](C)[C@@H](CN(C)C(=O)CCCN(C)C)OCCCC[C@H](C)O2,x,x,n,x
SMILES,PglD DTNB,Glyco luc inh,DENV2 CPE,Rtt109 HAT inh
O=C(CNC(=O)c1ccc(F)cc1)c1ccc(Cl)cc1,n,n,n,52
C[C@H](CO)N1C[C@H](C)[C@H](CN(C)C(=O)Nc2ccc3c(c2)OCO3)Oc2ccc(NS(=O)(=O)c3cccs3)cc2CC1=O,n,x,n,x
COc1ccc(C2NC(=O)C(C#N)=C(S)N2c2cccc(C)c2)cc1OC (stereo not drawn),n,n,n,74
Cc1ccc2nc(-c3ccc(NC(=S)NC(=O)C(C)C)cc3)sc2c1,n,n,n,n
NC(=O)CC(NC(=O)Cc1ccc(Cl)cc1)c1ccc(NC2CC3CCC2C3)c([N+](=O)[O-])c1 (stereo not drawn),n,37,n,n
Cc1ccccc1-c1ccc(C2[C@@H]3CN(C(=O)c4cnccn4)C[C@H]2N3)cc1 (stereo partly drawn),x,x,29.2!,x
COc1ccc2c3c([nH]c2c1)[C@H](CO)N(C(C)=O)CC31CCN(C(=O)c2cccc(F)c2)CC1,x,x,n,x
COc1ccc(Cc2n[nH]c(=S)n2-c2cc(C)ccc2C)cc1OC,n,n,96,x
CNC(=O)C[C@@H]1CC[C@@H]2[C@H](COc3ccc(NC(=O)Nc4ccc(F)c(F)c4)cc3C(=O)N2C)O1,n,x,n,x
O=C(Nc1ccccc1O)c1ccc(NS(=O)(=O)c2cccc3cccnc23)cc1,n,83,n,n
CCCC(O)C#Cc1cnc2c(c1)C(=O)N([C@H](C)CO)C[C@H](C)[C@H](CN(C)C(=O)Nc1ccc3c(c1)OCO3)O2 (stereo partly drawn),n,x,n,x
COCCNC(=O)C1(C)CCN(C(=O)Cc2ccc(OC)c(OC)c2)C1 (stereo not drawn),n,n,22,x
CN1C(=O)c2cc(NC(=O)c3cccs3)ccc2OC[C@@H]2O[C@@H](CC(=O)NCCN3CCCCC3)CC[C@H]21,n,x,40.5,x
COc1ccccc1NC(=O)CN1CCCCCC1,n,n,n,n
CC(C)NC(=O)N(C)C[C@H]1OCc2cn(nn2)CCCC(=O)N([C@@H](C)CO)C[C@@H]1C,n,x,32,x
C[C@@H]1CCCCO[C@H](CN(C)C(=O)Nc2ccc(C(F)(F)F)cc2)[C@@H](C)CN([C@H](C)CO)C(=O)c2cc(NS(=O)(=O)c3ccc(F)cc3)ccc2O1,n,x,21.4,x
CC1(C)COC(c2ccc(F)c([N+](=O)[O-])c2)=N1,x,n,33.5,n
CCS(=O)(=O)N[C@@H]1C=C[C@H](CC(=O)Nc2ccc(-c3ccccc3)cc2)O[C@@H]1CO,n,x,70,x
N#Cc1c(-c2ccccc2)nc(SCC(=O)N2c3ccccc3Sc3ccccc32)[nH]c1=O,x,n,n,57.8
CC(C)SCc1cc(N2CCCC2)nc(-c2ccccc2)n1,x,n,26,x
CN1c2ccc(-c3ccccc3F)cc2[C@@H]2[C@@H](CCN2C(=O)c2cccc(F)c2)[C@@H]1CO,n,x,76,x
CCC(=O)N1[C@H](CO)[C@@H](c2ccccc2)C12CN(Cc1nccs1)C2,x,x,73,x
COc1ccc(CN(C)C[C@@H]2Oc3c(NC(=O)c4ccc(-c5nccs5)cc4)cccc3C(=O)N([C@H](C)CO)C[C@H]2C)cc1,n,x,n,x
O=C(N/N=C/C=C/c1ccccc1[N+](=O)[O-])c1cccs1,n,n,n,n
Cc1cccnc1NC(=O)c1ccc(S(=O)(=O)N2CCCCC2)cc1,x,n,n,x
CCCNC(=O)Nc1ccc2c(c1)C(=O)N(C)[C@@H]1CC[C@@H](CC(=O)NCc3ccccc3)O[C@@H]1CO2,n,x,56.0,x

# Screens as filed in PubChem BioAssay.
